{"source": "PubChem BioAssay AID1159580", "about": "(chemical genetic matrix, 2015)", "experiment": "chemical genetic growth profiling, strain panel (AID 1159580);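 also: tested at 20 µM; growth read once vehicle control cultures reached saturation at 30 °C; 1 = growth at the plate median or of vehicle wells; lower values mean less growth of the strain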", "conditions": "growth OD", "note": "Out of some 5,500 compounds screened, about 2,000 (36%) were called active. About 18% were inconclusive and are not listed. The list shows a part of the results. Values without a mark were called inactive. Rule as the data show it: active = normalized growth mostly below about 0.91 (no sharp cut-off); inconclusive = no clear call, values can overlap the other calls; inactive = mostly above about 0.92."}
{"smiles": "COc1ccc(-c2cc(=O)c3c(O)cc(O)cc3o2)cc1", "values": [{"measurement": "normalized growth", "setting": "S. cerevisiae deletion strains, locus YJR075W, strain HOC1, stronger effect = lower value", "value": 0.976}, {"measurement": "normalized growth", "setting": "S. cerevisiae deletion strains, locus YKL009W, strain mrt4, stronger effect = lower value", "value": 0.94}, {"measurement": "normalized growth", "setting": "S. cerevisiae deletion strains, locus YKL068W, stronger effect = lower value", "value": 0.979}, {"measurement": "normalized growth", "setting": "S. cerevisiae deletion strains, locus YKL085W, strain MDH1 (second series), stronger effect = lower value", "value": 0.98}, {"measurement": "normalized growth", "setting": "S. cerevisiae deletion strains, locus YKL085W, strain MDH1, stronger effect = lower value", "value": 0.98}, {"measurement": "normalized growth", "setting": "S. cerevisiae deletion strains, locus YKL160W, strain elf1, stronger effect = lower value", "value": 0.928}, {"measurement": "normalized growth", "setting": "S. cerevisiae deletion strains, locus YKL190W, strain CNB1, stronger effect = lower value", "value": 0.985}, {"measurement": "normalized growth", "setting": "S. cerevisiae deletion strains, locus YKR001C, strain vps1, stronger effect = lower value", "value": 0.991}, {"measurement": "normalized growth", "setting": "S. cerevisiae deletion strains, locus YKR026C, strain gcn3, stronger effect = lower value", "value": 0.994}, {"measurement": "normalized growth", "setting": "S. cerevisiae deletion strains, locus YKR091W, strain srl3, stronger effect = lower value", "value": 0.997}, {"measurement": "normalized growth", "setting": "S. cerevisiae deletion strains, locus YLL001W, strain dnm1, stronger effect = lower value", "value": 0.954}, {"measurement": "normalized growth", "setting": "S. cerevisiae deletion strains, locus YLL026W, stronger effect = lower value", "value": 0.997}, {"measurement": "normalized growth", "setting": "S. cerevisiae deletion strains, locus YLL041C, strain sdh2, stronger effect = lower value", "value": 0.996}, {"measurement": "normalized growth", "setting": "S. cerevisiae deletion strains, locus YLR027C, strain aat2, stronger effect = lower value", "value": 0.97}, {"measurement": "normalized growth", "setting": "S. cerevisiae deletion strains, locus YLR039C, strain RIC1, stronger effect = lower value", "value": 0.975}, {"measurement": "normalized growth", "setting": "S. cerevisiae deletion strains, locus YLR058C, strain SHM2, stronger effect = lower value", "value": 0.998}, {"measurement": "normalized growth", "setting": "S. cerevisiae deletion strains, locus YLR102C, strain apc9, stronger effect = lower value", "value": 0.984}, {"measurement": "normalized growth", "setting": "S. cerevisiae deletion strains, locus YLR113W, strain HOG1, stronger effect = lower value", "value": "0.694 (active)"}, {"measurement": "normalized growth", "setting": "S. cerevisiae deletion strains, locus YLR221C, strain rsa3, stronger effect = lower value", "value": 0.986}, {"measurement": "normalized growth", "setting": "S. cerevisiae deletion strains, locus YLR258W, strain gsy2, stronger effect = lower value", "value": 0.97}, {"measurement": "normalized growth", "setting": "S. cerevisiae deletion strains, locus YLR262C, strain YPT6 (second series), stronger effect = lower value", "value": 0.908}, {"measurement": "normalized growth", "setting": "S. cerevisiae deletion strains, locus YLR262C, strain YPT6, stronger effect = lower value", "value": 0.92}, {"measurement": "normalized growth", "setting": "S. cerevisiae deletion strains, locus YLR268W, strain sec22, stronger effect = lower value", "value": 0.985}, {"measurement": "normalized growth", "setting": "S. cerevisiae deletion strains, locus YLR320W, strain mms22, stronger effect = lower value", "value": 0.97}, {"measurement": "normalized growth", "setting": "S. cerevisiae deletion strains, locus YLR330W, strain CHS5, stronger effect = lower value", "value": 0.989}, {"measurement": "normalized growth", "setting": "S. cerevisiae deletion strains, locus YLR342W, strain FKS1 (second series), stronger effect = lower value", "value": 1.11}, {"measurement": "normalized growth", "setting": "S. cerevisiae deletion strains, locus YLR342W, strain FKS1, stronger effect = lower value", "value": 1.01}, {"measurement": "normalized growth", "setting": "S. cerevisiae deletion strains, locus YLR357W, strain rsc2, stronger effect = lower value", "value": 1.01}, {"measurement": "normalized growth", "setting": "S. cerevisiae deletion strains, locus YLR370C, strain arc18, stronger effect = lower value", "value": 0.98}, {"measurement": "normalized growth", "setting": "S. cerevisiae deletion strains, locus YLR371W, strain rom2, stronger effect = lower value", "value": 0.99}, {"measurement": "normalized growth", "setting": "S. cerevisiae deletion strains, locus YLR384C, strain iki3, stronger effect = lower value", "value": 1.02}, {"measurement": "normalized growth", "setting": "S. cerevisiae deletion strains, locus YLR418C, strain cdc73, stronger effect = lower value", "value": 0.957}, {"measurement": "normalized growth", "setting": "S. cerevisiae deletion strains, locus YML016C, strain PPZ1, stronger effect = lower value", "value": 1.02}, {"measurement": "normalized growth", "setting": "S. cerevisiae deletion strains, locus YML032C, strain rad52, stronger effect = lower value", "value": 1}, {"measurement": "normalized growth", "setting": "S. cerevisiae deletion strains, locus YML120C, strain ndi1, stronger effect = lower value", "value": 0.952}, {"measurement": "normalized growth", "setting": "S. cerevisiae deletion strains, locus YML124C, strain tub3, stronger effect = lower value", "value": 0.99}, {"measurement": "normalized growth", "setting": "S. cerevisiae deletion strains, locus YMR058W, strain fet3, stronger effect = lower value", "value": 0.983}, {"measurement": "normalized growth", "setting": "S. cerevisiae deletion strains, locus YMR078C, strain ctf18, stronger effect = lower value", "value": 0.981}, {"measurement": "normalized growth", "setting": "S. cerevisiae deletion strains, locus YMR125W, strain sto1, stronger effect = lower value", "value": 0.979}, {"measurement": "normalized growth", "setting": "S. cerevisiae deletion strains, locus YMR129W, stronger effect = lower value", "value": 0.991}, {"measurement": "normalized growth", "setting": "S. cerevisiae deletion strains, locus YMR205C, strain PFK2, stronger effect = lower value", "value": 0.968}, {"measurement": "normalized growth", "setting": "S. cerevisiae deletion strains, locus YMR223W, strain ubp8, stronger effect = lower value", "value": 0.982}, {"measurement": "normalized growth", "setting": "S. cerevisiae deletion strains, locus YMR231W, strain pep5, stronger effect = lower value", "value": 1.01}, {"measurement": "normalized growth", "setting": "S. cerevisiae deletion strains, locus YMR263W, strain SAP30, stronger effect = lower value", "value": 0.975}, {"measurement": "normalized growth", "setting": "S. cerevisiae deletion strains, locus YMR307W, strain GAS1, stronger effect = lower value", "value": 1.21}, {"measurement": "normalized growth", "setting": "S. cerevisiae deletion strains, locus YNL067W, strain RPL9B, stronger effect = lower value", "value": 0.946}, {"measurement": "normalized growth", "setting": "S. cerevisiae deletion strains, locus YNL071W, strain lat1, stronger effect = lower value", "value": 0.952}, {"measurement": "normalized growth", "setting": "S. cerevisiae deletion strains, locus YNL183C, strain NPR1, stronger effect = lower value", "value": "0.784 (active)"}, {"measurement": "normalized growth", "setting": "S. cerevisiae deletion strains, locus YNL209W, strain ssb2, stronger effect = lower value", "value": 0.967}, {"measurement": "normalized growth", "setting": "S. cerevisiae deletion strains, locus YNL233W, strain BNI4, stronger effect = lower value", "value": 0.984}, {"measurement": "normalized growth", "setting": "S. cerevisiae deletion strains, locus YNL248C, strain rpa49, stronger effect = lower value", "value": 1.03}, {"measurement": "normalized growth", "setting": "S. cerevisiae deletion strains, locus YNL250W, strain rad50, stronger effect = lower value", "value": 0.966}, {"measurement": "normalized growth", "setting": "S. cerevisiae deletion strains, locus YNL271C, strain bni1, stronger effect = lower value", "value": 0.98}, {"measurement": "normalized growth", "setting": "S. cerevisiae deletion strains, locus YNL298W, strain CLA4, stronger effect = lower value", "value": 0.994}, {"measurement": "normalized growth", "setting": "S. cerevisiae deletion strains, locus YNL307C, strain MCK1, stronger effect = lower value", "value": 0.978}, {"measurement": "normalized growth", "setting": "S. cerevisiae deletion strains, locus YNL322C, strain KRE1 (second series), stronger effect = lower value", "value": 0.984}, {"measurement": "normalized growth", "setting": "S. cerevisiae deletion strains, locus YNR049C, strain mso1, stronger effect = lower value", "value": 0.994}, {"measurement": "normalized growth", "setting": "S. cerevisiae deletion strains, locus YNR052C, strain pop2, stronger effect = lower value", "value": 0.973}, {"measurement": "normalized growth", "setting": "S. cerevisiae deletion strains, locus YOL012C, strain htz1", "value": 0.966}, {"measurement": "normalized growth", "setting": "S. cerevisiae deletion strains, locus YOL147C, strain pex11, stronger effect = lower value", "value": 0.99}, {"measurement": "normalized growth", "setting": "S. cerevisiae deletion strains, locus YOR001W, strain rrp6, stronger effect = lower value", "value": 1}, {"measurement": "normalized growth", "setting": "S. cerevisiae deletion strains, locus YOR061W, strain CKA2, stronger effect = lower value", "value": 0.991}, {"measurement": "normalized growth", "setting": "S. cerevisiae deletion strains, locus YOR069W, strain VPS5, stronger effect = lower value", "value": 1}, {"measurement": "normalized growth", "setting": "S. cerevisiae deletion strains, locus YOR070C, strain gyp1, stronger effect = lower value", "value": 0.968}, {"measurement": "normalized growth", "setting": "S. cerevisiae deletion strains, locus YOR080W, strain dia2, stronger effect = lower value", "value": 1}, {"measurement": "normalized growth", "setting": "S. cerevisiae deletion strains, locus YOR083W, strain WHI5, stronger effect = lower value", "value": 0.917}, {"measurement": "normalized growth", "setting": "S. cerevisiae deletion strains, locus YOR106W, strain vam3, stronger effect = lower value", "value": 0.93}, {"measurement": "normalized growth", "setting": "S. cerevisiae deletion strains, locus YOR136W, strain idh2, stronger effect = lower value", "value": 0.984}, {"measurement": "normalized growth", "setting": "S. cerevisiae deletion strains, locus YOR144C, strain elg1, stronger effect = lower value", "value": 1}, {"measurement": "normalized growth", "setting": "S. cerevisiae deletion strains, locus YOR184W, strain ser1, stronger effect = lower value", "value": 0.978}, {"measurement": "normalized growth", "setting": "S. cerevisiae deletion strains, locus YOR231W, strain MKK1, stronger effect = lower value", "value": 0.869}, {"measurement": "normalized growth", "setting": "S. cerevisiae deletion strains, locus YOR265W, strain rbl2, stronger effect = lower value", "value": 0.984}, {"measurement": "normalized growth", "setting": "S. cerevisiae deletion strains, locus YOR270C, strain vph1, stronger effect = lower value", "value": 0.95}, {"measurement": "normalized growth", "setting": "S. cerevisiae deletion strains, locus YOR290C, strain snf2, stronger effect = lower value", "value": 0.868}, {"measurement": "normalized growth", "setting": "S. cerevisiae deletion strains, locus YOR316C, strain cot1, stronger effect = lower value", "value": 0.987}, {"measurement": "normalized growth", "setting": "S. cerevisiae deletion strains, locus YPL051W, strain arl3, stronger effect = lower value", "value": 0.963}, {"measurement": "normalized growth", "setting": "S. cerevisiae deletion strains, locus YPL055C, strain LGE1, stronger effect = lower value", "value": 0.982}, {"measurement": "normalized growth", "setting": "S. cerevisiae deletion strains, locus YPL078C, strain atp4, stronger effect = lower value", "value": 0.92}, {"measurement": "normalized growth", "setting": "S. cerevisiae deletion strains, locus YPL106C, strain sse1, stronger effect = lower value", "value": 0.946}, {"measurement": "normalized growth", "setting": "S. cerevisiae deletion strains, locus YPL240C, strain hsp82, stronger effect = lower value", "value": 0.994}, {"measurement": "normalized growth", "setting": "S. cerevisiae deletion strains, locus YPL241C, strain CIN2, stronger effect = lower value", "value": 0.999}, {"measurement": "normalized growth", "setting": "S. cerevisiae deletion strains, locus YPL256C, strain CLN2, stronger effect = lower value", "value": "0.756 (active)"}, {"measurement": "normalized growth", "setting": "S. cerevisiae deletion strains, locus YPR119W, strain clb2, stronger effect = lower value", "value": 0.983}, {"measurement": "normalized growth", "setting": "S. cerevisiae deletion strains, locus YPR141C, strain kar3, stronger effect = lower value", "value": 0.985}, {"measurement": "normalized growth", "setting": "S. cerevisiae deletion strains, locus YPR163C, strain tif3, stronger effect = lower value", "value": 0.991}, {"measurement": "normalized growth", "setting": "S. cerevisiae deletion strains, locus YPR167C, strain met16, stronger effect = lower value", "value": 0.985}, {"measurement": "normalized growth", "setting": "S. cerevisiae deletion strains, strain wtn01, stronger effect = lower value", "value": 1}, {"measurement": "normalized growth", "setting": "S. cerevisiae strains, strain wild type, stronger effect = lower value", "value": 0.991}]}
